# DPM-DC inhibit: S. pneumoniae DPM-DC inhibition; calls only at 10 µM; purified DPM-DC, PK/LDH coupled NADH fluorescence; AID 556; 0.49% of 65,000 active;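 active = the 320 compounds with the highest percent inhibition in the single-dose primary screen, excluding strongly autofluorescent ones, cut at about 32% in these data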;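 also: kinetic rate of NADH fluorescence loss reporting ADP formed by the decarboxylase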
# PMK inhibit: inhibitors of Streptococcus pneumoniae phosphomevalonate kinase; purified PMK, PK/LDH-coupled NADH absorbance 340 nm; inhibition, % at 10 µM; 0.49% of 65,000 active;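 active = top-ranked compounds by inhibition in the single 10 µM screen, taking a fixed number of the strongest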;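 also: 0% = full reaction with DMSO carrier and 100% = background rate without enzyme reaction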
# NADH enzymes: inhibitors of enzymes used to reach an NAD/NADH endpoint. coupled PK/LDH NADH assays, four targets. IC50, µM (doses to about 10 µM), inactives show at the top dose inhibition. 0.02% of 65,000 active. AID 774;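 active = single-dose screening hits from any of four coupled enzyme assays that gave an IC50 when retested across doses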;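 also: the DPM-DC format reads NADH fluorescence rather than 340 nm absorbance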
# A340 absorber: absorbance at 340 nm; compound absorbance at 340 nm, fold over control; fold change at 10 µM; 65,000 tested, under 10 active; AID 708;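 active = at 10 µM dose, initial 340 nm absorbance at least 2 fold that of control wells; inactive = change under 2 fold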;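 also: initial absorbance extrapolated from kinetic A340 decline of NADH oxidation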
# Fluor 339 460: intrinsic fluorescence of library compounds, ex339/em460 – biochemical, MLSMR library, data from DPM-DC assay, artefact control, profiling panel. compound autofluorescence, ex339/em460 nm, NADH buffer; stronger effect = higher value; 1 = no-compound wells, NADH background. fluorescence fold increase at 10 µM. 5.5% of 65,000 active;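 active = at 10 µM, mean starting fluorescence two-fold or more over control wells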;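 also: signal is the first read of a kinetic run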
# Spn MK inh: blocks S. pneumoniae mevalonate kinase; purified MK, PK/LDH-coupled NADH absorbance 340 nm; AID 555; 0.48% of 65,000 active; inhibition, % at 10 µM;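 active = ranked among the strongest by inhibition in the single 10 µM screen, a fixed top-ranked set picked for dose follow-up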
# * = called active by the depositor; i = inactive; · = no result shown. An excerpt weighted towards active compounds, which were near 6.3% of everything screened.
SMILES,DPM-DC inhibit,PMK inhibit,NADH enzymes,A340 absorber,Fluor 339 460,Spn MK inh
CCOC(=O)C(C)Sc1nc(-c2cccs2)ccc1C#N (configuration not stated),·,0,3%,1.1,2.2*,5
CCc1nc(NCC(C)C)c(C#N)c2c1COC(C)(C)C2,·,7,4%,1,2.1*,0
Fc1ccc(CN2CCSCC2)cc1Br,i,2,1%,1.1,1.1,0
CSc1cccc(NS(=O)(=O)c2ccc3c(c2)oc(=O)n3C)c1,i,16,9%,1,1,11
Cn1c(-c2ccccc2)cc(=O)c2ccccc21,i,2,2%,1,1.1,10
Cc1ccc2[nH]c(=O)c(CN(CCN3CCOCC3)C(=O)Nc3ccc(F)cc3)cc2c1,i,8,6%,1,1.2,10
CCOC(=O)c1sc(C)c2c(=O)n(CCCN3CCOCC3)cnc12,i,4,7%,1.1,1.5,10
Cc1nnc(SCC(=O)N2CC(=O)Nc3ccccc32)n1-c1ccccc1,i,35*,6%,0.95,1,11
CCCc1ccc2c(N)c(C#N)sc2n1,·,8,7%,1.1,2.1*,5
COC(=O)c1cc(NCc2ccc3c(c2)OCO3)ccc1N1CCOCC1,i,10,9%,0.99,1.7,11
OCCCc1nc2n(n1)C(c1ccccc1)C=C(c1ccccc1)N2 (configuration not stated),i,0,11%,1.1,1.9,10
CCOC(=O)C1CCN(Cc2ccc(OC)cc2OC)CC1,i,0,18%,1.1,1.1,51*
O=C(CN1C(=O)c2cccc3cccc1c23)Nc1cccnc1,i,6,13%,1,2.1*,12
Cn1cc(Cl)nc1C(O)c1ccccc1 (configuration not stated),i,12,4%,1,1.1,0
CCC(C)N(CCNC(=O)CC1Oc2ccc(C)cc2NC1=O)C1CCCCC1 (configuration not stated),i,0,2%,1,1.1,7
COc1ccc2[nH]cc(C3N4CC5(C)CN3CC(C)(C4)C5=O)c2c1 (configuration not stated),i,13,20%,1,1.1,48*
Cc1ccc(OCCN2CCCCCC2)c(C)c1,i,10,5%,1,1.1,6
O=C1Nc2ccc(S(=O)(=O)NCCC3=CCCCC3)c3cccc1c23,·,8,7%,1,3.6*,5
CC(C)C[C@H](N)c1nnc(S(=O)(=O)Cc2ccc(F)cc2)o1,i,5,5%,1,1.1,10
Cc1cccc2cc(CN(CCN3CCOCC3)C(=O)NCc3ccccc3)c(=O)[nH]c12,i,11,8%,1,1.3,13
CN(CCC(=O)Nc1ccc2c(c1)OCO2)Cc1ccccc1,i,13,19%,0.98,1.2,45*
COc1ccc(-c2cc(=O)oc3cc(OCc4nn[nH]n4)ccc23)cc1,i,0,1%,1.2,1.9,1
O=C(NCc1ccccc1)C1C2C=CC3(CN(Cc4cccnc4)C(=O)C13)O2 (configuration not stated),i,27*,11%,0.99,0.98,0
COc1ccc2cc3cc(C(=O)Nc4ccc5c(c4)OCO5)oc3nc2c1,i,21,7%,1.1,1.3,0
COc1ccc(OCCC(=O)Nc2cc(C)on2)cc1,i,14,10%,1.1,1.1,15
SMILES,DPM-DC inhibit,PMK inhibit,NADH enzymes,A340 absorber,Fluor 339 460,Spn MK inh
N#Cc1nc(-c2cccs2)oc1NCc1ccccc1Cl,·,6,4%,1,2.4*,2
Cc1sc2nc3ccc(N4CCCC4)nn3c(=O)c2c1C,·,3,5%,1.1,2.1*,7
CCc1cc(C(=O)OC)c(NC(=O)c2cc(Br)cs2)s1,i,0,0%,1.1,2.2*,0
NC1=NC(c2ccccc2Cl)n2c(nc3ccccc32)N1 (configuration not stated),i,18,6%,1,1,1
COc1ccccc1NC(=O)Cn1nnc(-c2ccccc2NC(=O)c2cccs2)n1,i,15,12%,1,1.5,21
CCc1c(C)nc2cc(-c3cc(OC)cc(OC)c3)nn2c1N1CCCC1,i,2,2%,1,1.3,4
CCOC(=O)c1c(-c2ccccc2)oc2ccc(O)c(CN3CCOCC3)c12,i,0,7%,1.1,1.2,16
O=c1[nH]c2cc3c(cc2cc1C(c1nnnn1CC1CCCO1)N1CCCC1)OCO3 (configuration not stated),·,13,11%,1.1,4.8*,9
O=C(NC12CC3CC(CC(C3)C1)C2)c1ccccc1O,i,6,7%,1,2.2*,9
CCc1ccc2[nH]c(=O)c(CN(CCCN3CCOCC3)C(=O)Nc3cccc(Cl)c3)cc2c1,i,15,8%,1,1.2,8
CC1(C(=O)NC2CCCCCCC2)CCC(=O)N1Cc1ccco1 (configuration not stated),i,31*,11%,1,1,2
NC(=O)c1ccccc1N=Cc1ccccn1,·,10,7%,1,5*,3
O=C(COc1ccc(N2CC(C(=O)O)CC2=O)cc1)Nc1cccc(C(F)(F)F)c1 (configuration not stated),i,2,1%,1,1,2
C#CCNc1nc(CC)nc2c1nnn2Cc1ccccc1F,i,9,5%,0.96,1,5
c1ccc2c(c1)nc(Nc1ccc3c(c1)OCO3)c1nnnn12,i,8,3%,1,1.2,0
COc1ccccc1N(CN1CCCC1=O)C(=O)COc1ccccc1,i,2,1%,1,1.2,0
O=c1cc(-c2ccco2)nc(-c2cccs2)o1,i,6,3%,1.1,1.1,2
CCOC(=O)c1ccc(Nc2cc(C)nc(N3CCOCC3)n2)cc1,i,5,9%,1.1,3*,7
N#Cc1nc(-c2ccco2)oc1NCCCn1ccnc1,·,16,16%,1.1,4*,16
CC(C)Cc1nc2n[nH]c(N)c2c2c1CCC2,i,6,5%,1,1,9
N=c1c2c(-c3ccccc3)c(-c3ccccc3)oc2ncn1CCCN1CCOCC1,i,12,11%,1.1,1.5,12
COC(=O)[C@@H](NC(=O)N1CCN(c2cccc(C(F)(F)F)c2)CC1)C(C)C,i,30*,15%,0.83,0.98,14
Cc1ccc2c(c1)c1c(n2CC(O)CN2C(=O)CNC2=O)C(=O)CCC1 (configuration not stated),·,7,8%,1.1,2*,9
COc1ccc(OC)c(S(=O)(=O)NCCC2=CCCCC2)c1,i,14,3%,0.99,1,0

# Compound activity as filed in PubChem BioAssay.
